GLP1R ag: activates the human GLP-1 receptor; AID 624172; 0.007% of 380,000 active; Potency, µM (titrated, usually from 45.6 µM), without a hit: at the highest dose activation, actives largely listed as activators; P43220; HEK293 GLP-1R CRE-luciferase, luminescence, 4-6 h; cells express a hypersensitive GLP-1R form; note: potency is the fitted concentration of half-maximal effect; % of control where 0% means no effect
Target sequence (P43220 whole entry, looked up): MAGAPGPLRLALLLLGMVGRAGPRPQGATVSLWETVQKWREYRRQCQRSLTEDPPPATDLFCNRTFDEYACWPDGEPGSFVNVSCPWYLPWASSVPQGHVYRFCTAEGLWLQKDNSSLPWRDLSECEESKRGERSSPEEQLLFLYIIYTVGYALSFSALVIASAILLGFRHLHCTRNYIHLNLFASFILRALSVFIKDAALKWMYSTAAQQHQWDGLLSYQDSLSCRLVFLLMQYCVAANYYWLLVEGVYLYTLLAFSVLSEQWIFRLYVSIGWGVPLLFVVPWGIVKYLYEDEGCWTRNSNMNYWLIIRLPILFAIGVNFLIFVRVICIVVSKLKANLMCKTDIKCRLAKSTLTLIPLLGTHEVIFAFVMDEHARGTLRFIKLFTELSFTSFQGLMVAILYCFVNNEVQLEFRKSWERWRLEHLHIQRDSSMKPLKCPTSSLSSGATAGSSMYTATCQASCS
TSHR antagonist: blocks TSH signaling through the human TSH receptor; P16473; AID 504810; TSHR-expressing cells, TSH-stimulated cAMP HTRF, 2 h; stronger effect = lower value; 0.2% of 330,000 active; activity change, negative = inhibition, % at 11.5 µM;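 active = activity change below a set negative limit, meaning inhibition stronger than a set level, cut at about -70% in these data; inconclusive = activity change between two set negative limits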; note: % is set by controls: 0 for no effect and ±100 for the full control effect
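Competitive HTRF cAMP read-out (cryptate anti-cAMP antibody, cAMP-d2; 30 min, room temperature) in freshly harvested TSHR cells. Compounds added before TSH at EC80 (4nM final), followed by 2 hours' incubation at 37 deg C.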
GLP1R cytotox: cytotoxicity counter-screen for GLP-1 receptor inverse agonists; HEK293 cAMP-luciferase reporter cells, luminescence, 24 h; Potency, µM (doses to about 38.3 µM), for inactives: at the top dose activity change, negative = inhibition, actives largely listed as inhibitors; 0.13% of 410,000 active; AID 624418;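 note: loss of luciferase light is scored as toxicity; potency is the fitted concentration of half-maximal effect; % is set by controls: 0 for no effect and ±100 for the full control effect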
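Cells in DMEM/10% Nu serum/1% pen-strep, 1536-well format. Pre-incubated 12 h, dosed with 23 nL compound, incubated a further 24 h. Luciferase detection, 12 min at room temp, luminescence.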
PTHR1 agonist: activates the human parathyroid hormone receptor PTHR1 | Q03431 | HEK293 GP2 PTHR1 cells, GloSensor cAMP luminescence, 1 h | Potency, µM (highest dose often 115 µM), without a hit: at the top dose activation, actives largely listed as activators | 0.075% of 410,000 active | AID 743266; note: potency is the fitted concentration of half-maximal effect; nearly all actives have a fitted effect of over 55% in size
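HEK-293-derived GP2 cells expressing PTHR1 and a GloSensor cAMP reporter, 3,000/well, plated overnight, given luciferin plus IBMX (each 0.5 mM as added) for 1 h at 37 °C, then compound for 1 h at 37 °C. Luminescence was read after 15 min at room temperature.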
GLP1R inv ag: acts as inverse agonist at human GLP-1 receptor; Potency, µM (top dose mostly 38.3 µM), for the others: top-dose activity change, negative = inhibition, most hits filed as inhibitors; 1.6% of 410,000 active; HEK293 GLP-1R CRE-luciferase, luminescence, 24 h; GLP-1R form is constitutively active; AID 624417; note: potency is the fitted concentration of half-maximal effect; % is set by controls: 0 for no effect and ±100 for the full control effect; nearly all actives have a fitted effect of over 55% in size
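Luminescence readout: a drop in cAMP-driven luciferase signal flags inverse agonism at a constitutively active GLP-1R stably expressed in HEK293. Compound exposure lasted 24 hr at 37 deg C, 5% CO2.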
* = called active by the depositor; i = inactive; ? = inconclusive; · = no result given; [ ] = another dose, or the depositor's remark. This is a sample that favours compounds with a hit; in the whole collection about 1.8% have one here. Unless noted, calls come from the whole dose curve; as a rule, active = well fitted curve in the direction sought with a large enough effect; inconclusive = small, poorly fitted or top-dose-only effect, or another doubt; inactive = no such curve, though single readings can be large; an effect the other way counts as inactive or inconclusive.

SMILES	GLP1R ag	TSHR antagonist	GLP1R cytotox	PTHR1 agonist	GLP1R inv ag
CCN(CC)S(=O)(=O)c1ccc2c(c1)nc(CCC(=O)Nc1cccc(C(F)(F)F)c1)n2CC	1%	-4	-21%	-30%[57.5 µM]	10µM*
COc1ccc(CCNC(=O)C(C)n2nc(C)c3sc4ccccc4c3c2=O)cc1OC (centres undefined)	·	·	6%	?	-7%
CCC(=O)N1CCc2cc(Br)cc(S(=O)(=O)Nc3ccccc3C(=O)OC)c21	1%	·	-7%	i	19%
CSc1cccc(NC(=S)N(CCC(C)C)C2CCN(C(C)C)CC2)c1	-2%	8	?	i	8.9µM*
Cc1cc(S(=O)(=O)Nc2ccc(-c3ccc(N4CCCCC4)nn3)cc2)c(C)cc1Cl	·	·	-13%	i	7.1µM*
COc1ccccc1N1CCN(C(=O)c2cnn(-c3ccc(C)c(C)c3)c2C2CCN(C(=O)OC(C)(C)C)CC2)CC1	·	·	-7%	i	2%
O=S(=O)(c1ccc2[nH]c3c(c2c1)CCCC3)N1CCN(c2cccc(C(F)(F)F)c2)CC1	·	·	-18%	i	10µM*
CC1C/C(=N\NC(N)=S)c2cc(Cl)ccc2S1 (centres undefined)	-16%	-11	2.2µM*	-16%	?
COc1ccccc1NC(=S)NCC1CCCCC1	5%	-3	?	1%	10µM*
COc1ccc(-c2nc3c(C(=O)NCCN(C)C)cccc3c3ccccc23)cc1	-23%	·	?	i	10µM*
CC(C)(C)C(=O)NC(=S)NNC(=O)c1ccc(-c2ccccc2)cc1	5%	-81*	-38%	-15%	?
CCOC(=O)c1sc(NC(C)=O)cc1C	2%	5	-14%	-21%	36%
COc1ccc(C(=O)NCCn2cc(SCc3cccc(F)c3)c3ccccc32)cc1OC	-5%	·	-11%	-40%	?
CCOC(=O)c1cccc(Nc2c3c(nc4ccccc24)CCC3)c1	·	·	10µM*	-18%	?
CCc1ccc2[nH]c(=O)c(CN(Cc3ccccc3)C(=O)Nc3ccccc3OC)cc2c1	11%	4	?	i	3.5µM*
CCc1ccc(NC(=O)CN(c2ccc(Cl)cc2)S(=O)(=O)c2ccsc2C(=O)OC)cc1	·	·	1%	-13%	3.2µM*
Cc1ccc(S(=O)(=O)N2CCOCC2)cc1NC(=O)COc1cccc(Oc2ccccc2)c1	-2%	-12	12%	i	10µM*
O=C(Nc1ccccc1C(F)(F)F)C1(S(=O)(=O)c2ccc(Cl)cc2)CC1	·	·	0%	-2%	-15%
O=C(Cn1cnnn1)N[C@@H]1C(=O)N2C(C(=O)O)=C(CSc3nncs3)CS[C@H]12	-1%	·	·	·	·
CCCn1nc([N+](=O)[O-])c(C(C#N)c2nc3ccccc3o2)c(Cl)c1=O (centres undefined)	-17%	-76*	?	-39%	?
O=C(NNC1=C(C(=O)C(F)(F)F)CCC1)c1cccc(Cl)c1	1%	1	?	-25%[57.5 µM]	2.8µM*
CCCCN=C(NNc1ccc(Br)cc1)C(=O)OCC	2%	4	-20%	i	?
Cc1nc2cccnc2n1-c1cccc(C(=O)N2CCN(c3ccc(Cl)cc3)CC2)c1	·	·	-4%	-94%	-16%
COc1ccc(C(=O)/C=C2\C(=O)Nc3ccc(Br)cc32)cc1	-14%	·	?	-26%	?
COc1ccc(CCNC(=O)c2c(C)oc3ncn(CC(C)C)c(=O)c23)c(OC)c1	·	·	-1%	i	-10%
SMILES	GLP1R ag	TSHR antagonist	GLP1R cytotox	PTHR1 agonist	GLP1R inv ag
CC1=Nc2cc(C(=O)NCCc3ccccc3)ccc2Sc2c(C)ccc(C)c21	11%	·	?	i	?
Cc1cc(Cl)cc(Br)c1OCCCNCC(C)O (centres undefined)	15%	7	-23%	i	4µM*
CCOCCCNC(=O)c1ccc2c(c1)NC(=O)C(CS(=O)(=O)Cc1ccc(F)cc1Cl)N2 (centres undefined)	·	·	16%	?	16%
CC1(C(=O)Nc2cccc3c2CCCC3)CCN1C(=O)CCC1CCCC1 (centres undefined)	23%	·	-2%	-46%	11µM*
CCOC(=O)C(C)N1C(=O)S/C(=C/c2cc(C)n(-c3ccccn3)c2C)C1=O (centres undefined)	0%	-14	-34%	-54%	10µM*
Cc1ccc(NC(=O)C2(C)CCN2C(=O)c2ccccc2CCc2ccccc2)cc1C (centres undefined)	2%	·	-5%	i	2.8µM*
CC(C)(C)NCC(O)COc1c(F)cc(Br)cc1F (centres undefined)	7%	-7	-3%	i	-1%
O=C(N[C@H]1CCC(=O)N([C@H](CSc2ccc(Br)cc2)Cc2ccccc2)CC1)OCc1ccccc1	10%	-20	-27%	-22%	4µM*
CCCCN1CC(O)C(O)C(O)C1CO (centres undefined)	-1%	·	·	·	·
CCOc1ccc(C(=O)Nc2cc(C)ccn2)cc1	-3%	2	4%	-41%	4µM*
COc1ccc(-c2nn(-c3ccccc3)cc2/C=N/NC(=O)c2ccc3c(c2)OCO3)cc1	·	-12	·	·	·
COc1ccc2nc(N(Cc3cccnc3)C(=O)C3CCCCC3)sc2c1	·	·	-3%	-31%	?
Cc1ccc(N2CC(NC(=O)CCc3ccccc3)CC2=O)cc1 (centres undefined)	·	·	3%	5%	5%
CN1CCN(CCc2nc3cc(NC(=O)COc4ccc(Cl)cc4)ccc3n2C)CC1	4%	25	-25%	i	10µM*
COc1ccc2ccccc2c1/C=N/NC(=S)Nc1cc(S(=O)(=O)N2CCOCC2)ccc1N1CCOCC1	-3%	11	-7%[1.53 µM]	i	45%
CC(C)CNC(=O)c1nc(-c2ccccc2)n(-c2ccccc2)n1	4%	-2	-9%	-9%[57.5 µM]	13µM*
COCCNC(=S)N/N=C(\C)CCc1ccc2c(c1)OCO2	46%	-1	?	-8%	?
Cc1ccc(Cn2c(/C=C/c3ccco3)nc3ccccc32)cc1	7%	8	-11%	-27%	11µM*
CCO[C@H]1OC(C(=O)Nc2ccccc2)=C[C@@H](c2ccc(Br)cc2)[C@@H]1CCCO	-1%	-17	-17%	i	?
COc1cc(-c2nnc(CSc3nnc(Nc4ccc(C(C)C)cc4)s3)o2)cc(OC)c1OC	11%	6	11µM*	-6%	?
